Each structure is given as a SMILES string. Values without a mark were called inactive. Records with an inconclusive call do not appear. The source made the active and inactive calls. The call rests on the fitted dose curve; in most records, active means well fitted curve in the direction sought with a large enough effect; inconclusive means small, poorly fitted or top-dose-only effect, or another doubt; inactive means no such curve, though single readings can be large; an effect the other way counts as inactive or inconclusive.

The text below walks through data of PubChem BioAssay (NCATS).

The nature of test [1]: HEK293 18hr Apoptosis Induction qHTS against the NCATS CANVASS Library (AID 1347357). Further: potency means the concentration at half of the fitted maximal effect. On caspase activation: 0% is about no effect. The gist of the method: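 Natural products applied to HEK293 for 18 hr; Caspase-Glo 3/7 readout.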
(qHTS replaces the single test concentration by a dilution series.)

The nature of test [2]: Inflammasome Signaling qHTS Counterscreen: IL-1-beta AlphaLISA counterscreen against the NCATS CANVASS Library (AID 1347381).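 Further: cell-free check with purified IL-1β in medium and no THP-1 cells; series mostly up to about 57 µM; 0% is about no effect.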 The method in brief: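 Cell-free interference check: compounds added to medium spiked with 4 pg purified IL-1β. Anti-IL-1β acceptor beads (6 ug/mL) with 0.6 nM biotinylated antibody added for 1 h at RT, then streptavidin donor beads (24 ug/mL) for 30 min in the dark. AlphaLISA read at 680/615 nm.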

The nature of test [3]: qHTS for Antimalaria activity screened against the NCATS CANVASS Library (AID 1347380). Further: nearly all actives have a fitted effect of over 40% in size. Further: potency means the concentration at half of the fitted maximal effect.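 On activity change, negative = inhibition: Plasmodium falciparum strain Dd2 asexual parasites grown in red blood cells; series mostly up to about 29 µM.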 The method in brief:
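Dd2 strain, infected erythrocytes 2.5% Hct final / 0.3% parasitemia. 11-pt qHTS titration, 72 h, 37C, 5% O2, 5% CO2. Lysis buffer + SYBR Green, 18 h, fluorescence 485/535 nm.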

Test [4] can be described thus: qHTS for inhibitors of ER calcium dysfunction: SERCaMP assay screened against the NCATS CANVASS Library (AID 1347393). Further: nearly all actives have a fitted effect of over 40% in size. Further: potency means the concentration at half of the fitted maximal effect.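 On activity change, negative = inhibition: series mostly up to about 77 µM; on the % scale 0 is the no-effect control and ±100 the full control effect; lower secreted reporter signal means inhibitor of ER calcium depletion.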 The method in brief: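 qHTS in SH-SY5Y reporter cells: 16 h compound pretreatment, 4 h thapsigargin, then secreted Gaussia luciferase measured by luminescence.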
Test [5] in a line: qHTS for Hypoxia signaling pathway (HIF-1) antagonists against the NCATS CANVASS Library (AID 1347374). Further: nearly all actives have a fitted effect of over 60% in size. Further: potency means the concentration at half of the fitted maximal effect.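 On activity change, negative = inhibition: HRE-bla ME-180 cells stimulated with cobalt chloride to stabilize HIF-1alpha; series mostly up to about 38 µM; on the % scale 0 is the no-effect control and ±100 the full control effect.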 The gist of the method:
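HRE-bla ME-180 cells in medium with 0.5% dialyzed FBS received compounds (11-point series) plus CoCl2 (60 uM addition stock) for 17 hrs at 37C. Beta-lactamase activity read with CCF4 (405 nm ex, 460/530 nm em); CellTiter-Glo viability measured in same wells.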

A short description of test [6]: Secretion counterscreen for inhibitors of the SERCaMP assay screened against the NCATS CANVASS Library (AID 1347390).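 Further: light from luciferase secreted into medium read as a measure of general secretion; series mostly up to about 77 µM; on the % scale 0 is the no-effect control and ±100 the full control effect.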 The gist of the method: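 Natural products are titrated in an 11-point series up to 77 uM onto SH-SY5Y-GLuc STOP cells for 20 h. Secreted reporter activity is measured as coelenterazine-driven luminescence, with Brefeldin A on each plate.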
For orientation: A counterscreen serves to expose hits that act by an unwanted route or on another target.

A short description of test [7]: HEK293 12hr Apoptosis Induction qHTS against the NCATS CANVASS Library (AID 1347361). Further: potency means the concentration at half of the fitted maximal effect. On caspase activation: 0% is about no effect. The method in brief: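 Luminescent caspase-3/7 signal, proportional to enzyme activity, was recorded from HEK293 cultures in DMEM + 10% FBS treated for 12 hours with titrated natural products (11 points). Doxorubicin (0.1nM - 4uM) served as control.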
Test [8] can be described thus: KB-3-1 Cancer Cell Toxicity qHTS against the NCATS CANVASS Library (AID 1347366). Further: nearly all actives have a fitted effect of over 75% in size. Further: potency means the concentration at half of the fitted maximal effect. On activity change, negative = cytotoxicity: series mostly up to about 46 µM; on the % scale 0 is the no-effect control and ±100 the full control effect. The method in brief: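 Cytotoxicity toward KB-3-1 cells (500/well, DMEM + 10% FBS) was scored by CellTiter-Glo luminescence following 72 hr exposure at 37C, with bortezomib titrated as control.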
Test [9] can be described thus: UWB1.289 Cancer Cell Toxicity qHTS against the NCATS CANVASS Library (AID 1347347). Further: nearly all actives have a fitted effect of over 60% in size. Further: potency means the concentration at half of the fitted maximal effect. On activity change, negative = cytotoxicity: series mostly up to about 38 µM; on the % scale 0 is the no-effect control and ±100 the full control effect. The method in brief: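 In this cytotoxicity screen, 1000 cells per well rested 4 hours, then received compound (11 concentrations) for a 72-hour incubation; an ATP-dependent luminescent signal (CellTiter-Glo) was the endpoint.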

On to `CC(C)=CCC/C(C)=C/Cc1c(O)c(CC=C(C)C)c(O)c2c(=O)c3cc(O)ccc3oc12`, for which the Potency entry in test [1] is “inactive”. Also, the result in [2] was inactive.
Regarding `C=CC(C)(C)C(=O)[C@@H](C)[C@@H]1CC[C@](C)(C=C)O1`, the Potency result in test [1], in test [3] and in [4] was “inactive” in each case. In [2], the result was inactive.
As for `CCCCCC[C@H](CCCCC[C@@H](O)C(N)=O)OC(=O)[C@@H]1CC=CN1C(=O)c1ccccc1O`, the Potency entry in test [5], in test [6] and in test [4] was “inactive” in each case. In test [2], the compound was called inactive.
`C[C@@H]1O[C@@H](Oc2c(-c3ccc(O)cc3)oc3cc(O)cc(O)c3c2=O)[C@H](O)[C@H](O)[C@H]1O`: the Potency entry in test [7], in test [8], in [3] and in test [6] was “inactive” each time. The compound was classed as inactive in test [2].
With `C/C=C/C(=O)[C@@H](C)C1=CC(=O)C2=C(O[C@@]34CC[C@H](O)C(C)(C)[C@@H]3CC[C@H](C)[C@@]4(C)C2)C1=O`, the Potency in test [7] is 9.35 µM (active); in [8], 20.9 µM (active). In addition, in test [2], the result was inactive.
For the compound `O=C1CC(c2cc(O)cc(O)c2)Oc2cc(O)ccc21` (stereo not drawn), the Potency result in test [1], in test [8], in test [5] and in test [3] was “inactive” in each case. Moreover, the compound was called inactive in test [2]. Besides, the Potency in test [4] was 8.6 µM (active).
For `CCCCCCCCC[C@@H]1C[C@@H]2CC[C@H]3[C@@H](C(=O)OCCCCN=C(N)N)[C@@H](C)N=C(N1)N23`, the Potency entry in test [1], in [6] and in test [4] was “inactive” in each case. Moreover, the Potency in test [8] is 0.578 µM (active); in [3] it was 1.64 µM (active). Also, in test [2], the result was inactive.
For `Oc1ccc(C2c3c(O)cc(O)cc3[C@@H]3C(c4ccc(O)cc4)c4c(O)cc(O)cc4[C@H]23)cc1` (stereo partly drawn), the Potency result in test [9], in [1], in [7], in test [8], in test [5] and in [6] was “inactive” in each case. In test [4], the Potency entry was “inactive”.
Regarding `O=Cc1ccc2n1C[C@@]1(OC2)O[C@H](CO)[C@@H](O)[C@@H]1O`, the Potency result in test [1], in [8], in test [3], in [6] and in test [4] was “inactive” each time. Also, the call in test [2] was inactive.
Regarding `CN1CC[C@]2(c3cccc4c3N[C@@H]3N(C)CC[C@]43[C@@]34CCN(C)[C@@H]3Nc3c([C@]56CCN(C)[C@H]5Nc5ccccc56)cccc34)c3ccccc3N[C@H]12`, the Potency in [9] was 4.72 µM (active).
On to `COc1c(O)cc2oc(-c3ccccc3)cc(=O)c2c1O`, for which the Potency result in [1], in test [7] and in [6] was “inactive” throughout. In addition, the Potency in test [5] is 9.41 µM (active).
For the compound `CC(=O)O[C@H]1CC[C@@]2(C)C(CC[C@]3(C)C2CC=C2C4CC(C)(C)CC[C@]4(C)CC[C@]23C)C1(C)C` (stereo partly drawn), the Potency entry in test [9], in [3] and in [6] was “inactive” each time. In addition, the outcome in test [2] was inactive.
As to `C=C1C[C@@]23C=CC(=O)[C@@](C)(CCC(=O)Nc4c(O)ccc(C(=O)O)c4O)C2C[C@@H]1CC3O` (stereo partly drawn), the Potency entry in test [1], in test [7], in [8], in test [5], in test [3] and in [6] was “inactive” each time. In addition, in [2], the compound was classed as inactive.
Regarding `C=C(NC(=O)c1csc(-c2nc3c(cc2O)-c2nc(cs2)C(=O)NC(C(C)O)C(=O)N/C(=C(\C)O)c2nc(cs2)C(=O)NC2c4nc(cs4)C(=O)NC(COC(=O)c4c5c6c(cccc6n4O)COC(=O)[C@@H](OC4C[C@](C)(O)[C@H](N(C)C)[C@H](C)O4)C2OC5)c2nc-3cs2)n1)C(N)=O` (stereo partly drawn), the Potency entry in test [9] and in [8] was “inactive” each time. For the same compound, in [3], the Potency was 0.334 µM (active). In addition, the result in test [2] was inactive.
On to `CCCCCCC[C@@H](C/C=C/CCC(=O)NCCc1c[nH]c2ccccc12)OC`, for which the Potency entry in test [7], in [8] and in test [6] was “inactive” in each case. The call in test [2] was inactive.
As to `C=C1C[C@@]23C=CC(=O)[C@@](C)(CCC(=O)Nc4c(O)ccc(C(=O)O)c4O)C2C[C@@H]1CC3` (stereo partly drawn), the Potency result in test [7], in test [8], in test [3] and in test [4] was “inactive” throughout. Also, in test [2], the compound was called inactive.
Turning to `CC(=O)[C@@H]1[C@@H](O)C[C@H]2[C@]3(C)CC[C@H]4C(C)(C)CCC[C@]4(CO)[C@H]3C[C@H]3OC(=O)[C@@H]1[C@@]32C`, the Potency result in test [5] and in test [6] was “inactive” throughout. Besides, the Potency in test [4] was 38.4 µM (active).
As for `COc1ccc([C@@H]2c3cc(OC)c(OC)cc3C(=O)[C@H](C)C2C)cc1OC` (stereo partly drawn), the activity change, negative = cytotoxicity in test [9] is 3.43% [at 7.64 µM]; in [8], 8.45% [at 9.19 µM]. The caspase activation in test [1] was 3.8% [at 9.19 µM]. In addition, the activity change, negative = inhibition in [5] is 9.63% [at 7.64 µM]; in [6] it was -9% [at 15.3 µM].
For the compound `CN1CC[C@]2(c3cccc4c3N[C@@H]3N(C)CC[C@]43[C@@]34CCN(C)[C@@H]3Nc3ccccc34)c3ccccc3N[C@H]12`, the Potency in test [8] was 16.6 µM (active); in test [5], 14.9 µM (active); in test [3], 1.49 µM (active). Further, in test [2], the outcome was inactive. Moreover, the Potency result in test [4] is “inactive”.
In the case of `C=C(C)C(=O)O[C@H]1C[C@H](C)[C@@H](OC(C)=O)CC[C@@]2(C)O[C@@H]2[C@H]2OC(=O)C(COC(C)=O)=C12`, the Potency in test [1] was 9.35 µM (active); in test [7], 9.35 µM (active); in test [4] it was 0.86 µM (active). Besides, the outcome in [2] was inactive.
In the case of `CN1CCc2cc3c(c4c2[C@H]1[C@@H](O)c1ccccc1-4)OCO3`, the Potency result in test [1] and in test [7] was “inactive” throughout. Besides, the Potency in test [4] is 34.3 µM (active).
On to `C/C(=C\[C@H](C)C(=O)CCCC1CC(=O)NC(=O)C1)[C@@H]1OC(=O)/C=C/CC/C=C/C[C@@H](O)[C@@H]1C`, for which the Potency result in test [1] and in test [4] was “inactive” throughout. Also, the values for the Potency in test [8] and in [5] were 14.8 µM (active) and 1.06 µM (active), respectively. The compound was classed as inactive in test [2].
Take `Oc1ccc([C@H]2Oc3ccc(/C=C/c4cc(O)cc(O)c4)cc3C2c2cc(O)cc(O)c2)cc1` (stereo partly drawn): the Potency in [3] was 0.003 µM (active).
